Data from PubChem BioAssay AID1240 (Sanford-Burnham Center for Chemical Genomics, 2008).
About 800 (1.6%) of roughly 50,000 compounds showed an effect of 50% or more. The list comes from a sample in which strong results are over-represented; it also holds similar structures and randomly drawn compounds.

These compounds were tested against Bcl-2-like protein 10 (Homo sapiens) (UniProt Q9HD36) (assay: TR3 peptide-Bcl-B binding displacers, biochemical primary FP assay, phenotype converters (AID 1240;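 also: 0% = Bcl-B with tracer peptide and DMSO and 100% = tracer peptide lacking Bcl-B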)). Conditions: GST-Bcl-B / FITC-TR3 peptide fluorescence polarization; stronger effect = higher value; compound at 3.75 mg/L.
Chain of Bcl-2-like protein 10 (Homo sapiens) (Q9HD36 whole entry, looked up): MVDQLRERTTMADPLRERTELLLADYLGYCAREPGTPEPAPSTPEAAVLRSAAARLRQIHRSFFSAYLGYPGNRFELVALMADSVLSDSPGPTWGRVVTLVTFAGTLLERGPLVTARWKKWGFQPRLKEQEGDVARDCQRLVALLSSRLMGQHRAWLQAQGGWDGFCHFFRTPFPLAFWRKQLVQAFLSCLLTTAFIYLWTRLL

| SMILES | displacement [%] |
| --- | --- |
| O=C(Nc1c(C(=O)N2CCC(Cc3ccccc3)CC2)cnn1-c1ccccc1)c1ccccc1F | 88.9 |
| O=C1NC(=O)C(=Cc2ccc(-c3cc(Cl)c([N+](=O)[O-])cc3Cl)o2)C(=O)N1 | 81.2 |
| COc1cc(CN=Cc2c(O)n(-c3cc(OC)ccc3OC)c(=O)[nH]c2=O)cc(OC)c1 | 1.6 |
| COc1ccc(-c2csc(/C(C#N)=C/c3sccc3C)n2)cc1OC | 181 |
| CCOC(=O)c1ccc(NC(=O)CC)cc1 | 4.7 |
| CNC(=O)COc1ccc(C23CC4CC(CC(C4)C2)C3)cc1 | 1.4 |
| C=CCc1cccc2cc(C(=O)Nc3ccc(OCC)cc3)c(=O)oc12 | 53.1 |
| Cn1c(=O)cc2c3c(c(Oc4ccccc4)ccc31)C(=O)c1ccccc1-2 | 108 |
| CCOc1ccc(NC(=O)c2c(N)sc(-c3ccccc3)c2C)cc1 | -0.3 |
| NC1=NC(=O)/C(=C\c2ccc(-c3ccc([N+](=O)[O-])cc3)o2)S1 | 3.2 |
| O=C(O)c1cccc2c1NC(c1cccc3ccccc13)C1CC=CC21 (stereo not drawn) | 25.1 |
| Cc1oc2c(CN3CCCC3)c(O)ccc2c(=O)c1-c1nc2ccccc2s1 | 12.7 |
| CC(C)(C)c1ccc(OCC(O)CS(=O)(=O)Cc2ccc(Cl)cc2)cc1 (stereo not drawn) | 8.5 |
| CCOn1c(=O)c(C)[n+]([O-])c2ccccc21 | 14.9 |
| O=C(Nc1nc2ccc(Br)cc2s1)c1cccs1 | -3.7 |
| O=C1NC(=S)NC(=O)C1=Cc1cn(CCOc2ccc(Br)cc2)c2ccccc12 | 9.1 |
| COc1cccc(-c2nnc(-c3ccncc3)o2)c1 | 6.6 |
| CCOc1cc([N+](=O)[O-])cc(/C=C2/SC(=S)NC2=O)c1O | 14 |
| CCCCOC(=O)c1cccc(NC(=O)c2ccc(OC)cc2)c1 | -3.1 |
| Cc1ccc([N+](=O)[O-])cc1-c1ccc(/C=C(\C#N)c2nc3ccccc3[nH]2)o1 | -0.7 |
| COC(=O)C(Cc1ccccc1)NC(=O)CCN1C(=O)c2cccc3cccc(c23)C1=O (stereo not drawn) | 15 |
| Cc1cc(C)c2nc(Nc3nc4ccccc4c(=O)[nH]3)nc(C)c2c1 | 9.2 |
| O=C1/C(=C/c2ccc(Cl)c(Cl)c2)SC(=S)N1Cc1ccco1 | 14.2 |
| CCC(C)NC(=O)CN(c1ccccc1)S(=O)(=O)c1ccccc1[N+](=O)[O-] (stereo not drawn) | -8 |
| Cc1cc(NC(=O)c2ccc(-c3ccc(Br)cc3)o2)ccc1NC(=O)c1ccco1 | -2.6 |
| Cc1nc2cc(-c3ccc(F)cc3)[nH]n2c(=O)c1C | -7.3 |
| CCOC(=O)NC(NC(=O)OCC)c1cccc([N+](=O)[O-])c1 | -5.1 |

| SMILES | displacement [%] |
| --- | --- |
| O=C(COc1ccc(Cl)cc1Cl)OCc1ccccc1 | -9.2 |
| COc1ccc(/C=C2/C(=N)N3N=C(C(C)C)SC3=NC2=O)cc1OC | 133 |
| Cc1ccsc1/C=C1\SC(=S)N(c2ccccc2)C1=O | 126 |
| CCOC(=O)C1=C(N)OC2=C(C(=O)CCC2)C1c1ccc(Cl)cc1Cl (stereo not drawn) | -2.9 |
| Cc1ccc(/C=C/C(=O)N2CCN(c3ccccc3)CC2)o1 | 3.6 |
| Cc1ccc2c(c1)C1C=CCC1C(C(=O)O)N2 (stereo not drawn) | 142 |
| O=C1NC(=O)N(c2ccc(Cl)cc2)C(=O)/C1=C/c1ccc(F)cc1 | 8.2 |
| O=C1C(=O)N(c2nncs2)C(c2cccc(Br)c2)/C1=C(\O)c1ccc(F)cc1 (stereo not drawn) | 16.6 |
| CCOc1ccc2nc(NC(=O)C(c3ccccc3)c3ccccc3)sc2c1 | 66.7 |
| COc1ccc(-n2c(=O)c3c4c(sc3n3c(SCC(N)=O)nnc23)CCCC4)cc1 | 0.7 |
| O=C1/C(=C/c2ccc3c(c2)OCO3)SC(=S)N1Cc1ccco1 | 94.5 |
| N#CC(C#N)=Cc1cn(-c2ccccc2)nc1-c1ccc(-c2ccc([N+](=O)[O-])cc2)o1 | -5.9 |
| CCSc1nnc2c(n1)OC(c1ccc(C(=O)O)cc1)Nc1ccccc1-2 (stereo not drawn) | 9.9 |
| COc1cccc(/C=N/NC(=O)c2cccc(N3CCCC3=O)c2)c1 | -3.5 |
| CCc1ccc(OCC(=O)Nc2ccc(O)c(-c3nc4cc(C)ccc4o3)c2)cc1 | 7.4 |
| CCOC(=O)c1c(-c2ccccc2)oc2cc(Br)c(OC(=O)c3ccco3)cc12 | 8.8 |
| Cc1cc(/C=C2\SC(=O)NC2=O)c(C)n1C1CCCCC1 | 8.2 |
| O=[N+]([O-])c1ccc(N/N=C/c2ccc(-c3ccc(Cl)cc3)o2)cc1 | -4 |
| O=C1NC(=O)N(c2ccccc2)C(=O)/C1=C\c1ccc(-c2ccc([N+](=O)[O-])cc2Cl)o1 | 11.5 |
| COc1ccc(C=C2C(=O)N(c3ccccc3)C(=S)N(c3ccccc3)C2=O)c(OC)c1 | 10.9 |
| COc1ccc(C2CC(c3ccc(F)cc3)=NN2c2cccc(F)c2)cc1OC (stereo not drawn) | -6.2 |
| CCN(Cc1ccccc1)S(=O)(=O)c1ccc(NC(C)=O)cc1 | 19.2 |
| C/C(=N\NC(=O)c1ccccn1)c1ccc(F)cc1 | -18.6 |
| O=C(COc1ccc([N+](=O)[O-])cc1)Nc1ccc2nn(-c3ccc(F)cc3)nc2c1 | 9 |
| O=C1NC(=S)N/C1=C/c1ccc(-c2cccc(Br)c2)o1 | 15.5 |
| CC(c1ccccc1)N1C(=O)C(=Cc2c(NCC3CCCO3)nc3ccccn3c2=O)SC1=S (stereo not drawn) | -14.7 |
